Results published in the supplement of paper PMC4723716.
± gives the uncertainty stated by the source. In all, about 9,900 compounds were measured (“viability index relative to DMSO control”: median about 1, lowest 2% from about 0.85 on). The sample holds the lowest values, similar compounds and a random draw of the others, so the mix is not that of the screen.

Tested on: Plasmodium falciparum NF54 stage V gametocytes
Assay: viability index relative to DMSO control (fraction); higher = less gametocyte killing
Settings: 2.5 µM, incubation time: 72 h
Experimental: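 Broad DOS informer set and blood-stage-active DOS compounds screened in duplicate at 2.5 µM against P. falciparum NF54 stage V gametocytes with the serum-free one-step SaLSSA (1536-well): 72 h at 37 °C under low oxygen, then saponin lysis and MitoTracker Red CMXRos staining, with high-content imaging. Viability index = viable-object count divided by the plate mean of DMSO wells (0 = killed, about 1 = inactive).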

[1] = library set: Broad Institute DOS

| Structure (SMILES) | viability index [1] | viability index (library set: Broad Institute Blood Stage) |
| --- | --- | --- |
| COc1ccccc1CN1C[C@@H](C)[C@H](OC)CN(C)C(=O)c2cc(NC(=O)Nc3ccccc3OC)ccc2OC[C@H]1C | 1.02 ± 0.091 | – |
| O=C(Nc1cccc(Cl)c1)N1C[C@H]2[C@@H](c3ccccc31)[C@@H](CO)N2Cc1cccnc1 | 1.06 ± 0.092 | – |
| COc1ccc2c3c([C@@H](CO)N(C[C@]33CCN(CC4CCOCC4)CC3)C(=O)NC(C)C)n(C)c2c1 | 0.97 ± 0.013 | – |
| CCS(=O)(=O)N(C)C[C@@H]1N[C@H](CO)[C@@H]1c1ccc(-c2ccccc2F)cc1 | 1.05 ± 0.031 | – |
| Cc1ccccc1S(=O)(=O)N1C[C@@H]2N[C@H](C1)[C@H]2c1ccc(-c2cccc(C#N)c2)cc1 | 1.03 ± 0.033 | – |
| COCC(=O)N1CC(=O)N2[C@H](CO)[C@@H](c3ccc(-c4ccccc4F)cc3)[C@@H]2C1 | 1.07 ± 0.083 | – |
| C[C@@H]1CN([C@@H](C)CO)C(=O)c2cc(NC(=O)Nc3ccccc3)ccc2O[C@H]1CN(C)Cc1ccccc1 | 0.979 ± 0.015 | – |
| Cc1cccc(-c2ccc([C@H]3[C@H]4CN(S(=O)(=O)c5ccccc5F)CCCCN4[C@H]3CO)cc2)c1 | 0.973 ± 0.094 | – |
| C[C@@H]1CN([C@H](C)CO)C(=O)c2c(c3ccccc3n2C)-c2ccccc2CO[C@H]1CN(C)C(=O)[C@@H](Cc1ccccc1)N(C)C | 1.14 ± 0.11 | – |
| O=C(C1CCC1)N1CC(=O)N2[C@H](C1)[C@H](c1ccc(Br)cc1)[C@@H]2CO | 1.02 ± 0.0049 | – |
| COc1ccc2c3c([C@@H](CO)N(C[C@]33CN(Cc4ccccc4F)C3)C(=O)Nc3ccc(F)cc3)n(C)c2c1 | 0.791 ± 0.066 | – |
| COc1ccc2c3c([nH]c2c1)[C@H](CO)N(C[C@]31CCN(CC1)C(=O)Nc1ccccc1)S(C)(=O)=O | 0.121 ± 0.0032 | – |
| O=S(=O)(c1ccc(-c2ccccc2)cc1)N1C[C@@H]2N[C@H](C1)[C@@H]2c1ccc(-c2ccncc2)cc1 | 1.072 ± 0.0057 | – |
| CN(C)C(=O)c1cccc(-c2ccc3c(c2)[C@H]2[C@H](CCN2C(=O)Cc2ccccc2)[C@@H](CO)N3)c1 | 0.899 ± 0.042 | – |
| Cc1noc(C)c1S(=O)(=O)N(C)C[C@@H]1Oc2c(NC(=O)c3ccc(-c4nccs4)cc3)cccc2C(=O)N([C@H](C)CO)C[C@@H]1C | 0.978 ± 0.068 | – |
| CN(C)CC(=O)N1C[C@@H]2N[C@H](C1)[C@@H]2c1ccc(-c2ccccc2F)cc1 | 0.745 ± 0.074 | – |
| COc1ccc(C(=O)Nc2ccc3c(c2)C(=O)N(C)[C@@H]2CC[C@@H](CC(=O)NCC4CC4)O[C@@H]2CO3)cc1 | 1.03 ± 0.11 | – |
| COc1ccc(S(=O)(=O)Nc2ccc3c(c2)C(=O)N([C@@H](C)CO)C[C@H](C)[C@H](CN(C)Cc2ccc(C(F)(F)F)cc2)OCCCC[C@@H](C)O3)cc1 | 1.05 ± 0.2 | – |
| COc1ccc(NC(=O)N2CCCCN3[C@H](C2)[C@@H](c2ccc(-c4ccccc4F)cc2)[C@@H]3CO)cc1 | 0.981 ± 0.042 | – |
| Cc1ccccc1S(=O)(=O)Nc1ccc2c(c1)C(=O)N(C)[C@@H]1CC[C@H](CC(=O)O)O[C@@H]1CO2 | 1.01 ± 0.033 | – |
| C[C@@H]1CN([C@H](C)CO)C(=O)c2cc(NC(=O)CCC(F)(F)F)ccc2O[C@@H](C)CCCCO[C@H]1CN(C)C(=O)Nc1cccc2ccccc12 | 1.08 ± 0.036 | – |
| COCC(=O)N1[C@@H]2CN(C)c3ccccc3[C@@H]2[C@@H]1CO | 1.05 ± 0.034 | – |
| O=C(c1ccc2c(c1)OCO2)N1C[C@@H]2N[C@H](C1)[C@@H]2c1ccc(-c2cncnc2)cc1 | 1.08 ± 0.035 | – |
| C[C@@H]1CN([C@H](C)CO)C(=O)c2cccc(NC(=O)NC3CCCCC3)c2O[C@H]1CN(C)Cc1ccc(C(F)(F)F)cc1 | 1.01 ± 0.083 | – |

| Structure (SMILES) | viability index [1] | viability index (library set: Broad Institute Blood Stage) |
| --- | --- | --- |
| COc1ccc(S(=O)(=O)Nc2ccc3c(c2)C(=O)N([C@H](C)CO)C[C@@H](C)[C@H](CN(C)S(=O)(=O)c2ccc(Cl)cc2)OCCCC[C@@H](C)O3)cc1 | 0.887 ± 0.072 | – |
| Cc1ccccc1-c1ccc([C@H]2[C@@H](CO)N3CCCCN(S(=O)(=O)Cc4ccccc4)C[C@@H]23)cc1 | 0.991 ± 0.063 | – |
| C[C@H]1CN([C@@H](C)CO)C(=O)CCCn2nncc2CO[C@@H]1CN(C)Cc1ccccc1C(=O)O | 1.04 ± 0.031 | – |
| O=C(C[C@H]1C=C[C@@H](NC(=O)c2ccncc2)[C@@H](CO)O1)NCC1CC1 | 1.08 ± 0.03 | – |
| COCC#Cc1ccc([C@@H]2[C@H](CO)N3CCCCN(Cc4cccnc4)C[C@@H]23)cc1 | 1.03 ± 0.068 | – |
| CCc1csc(N2[C@H](CO)[C@H](c3ccccc3)[C@@H]2CNC)n1 | 0.372 ± 0.18 | – |
| C[C@@H]1CN([C@@H](C)CO)C(=O)c2cccc(NS(C)(=O)=O)c2O[C@H]1CN(C)Cc1ccc(-c2ccccc2)cc1 | 1.01 ± 0.029 | – |
| COc1ccc(CNC(=O)c2cc3c(c(-c4cccc(-c5ccc(C#N)cc5)c4)n2)[C@H](CCO)N([S@@](=O)C(C)(C)C)C3)cc1 | 0.977 ± 0.085 | – |
| CCC(=O)NC[C@H]1[C@@H](c2ccc(-c3ccc(C#N)cc3)cc2)[C@@H](CO)N1CCC(F)(F)F | 1.01 ± 0.028 | – |
| COc1ccc(S(=O)(=O)Nc2ccc3c(c2)C(=O)N([C@@H](C)CO)C[C@H](C)[C@H](CN(C)S(=O)(=O)c2ccc(Cl)cc2)OCCCC[C@@H](C)O3)cc1 | 0.953 ± 0.064 | – |
| COc1ccc2c3c([C@@H](CO)N(Cc4ccncc4)C[C@]33CN(C3)C(=O)Nc3cccc(F)c3)n(C)c2c1 | 1 ± 0.16 | – |
| C/C=C/c1ccc([C@H]2[C@H]3CN(S(=O)(=O)c4ccccc4)CC(=O)N3[C@H]2CO)cc1 | 1.03 ± 0.034 | – |
| Fc1cccc(-c2ccc([C@@H]3[C@@H]4CN(Cc5cncnc5)C[C@H]3N4)cc2)c1 | 1.04 ± 0.06 | – |
| COc1cccc(S(=O)(=O)N[C@@H]2CC[C@H](CC(=O)NC3Cc4ccccc4C3)O[C@H]2CO)c1 | 0.907 ± 0.18 | – |
| CC(=O)N1C[C@@H]2N[C@H](C1)[C@H]2c1ccc(-c2ccccc2)cc1 | 1.11 ± 0.016 | – |
| CN1C(=O)c2cc(NC(=O)c3ccc(F)c(F)c3)ccc2OC[C@H]2O[C@@H](CC(=O)N3CCCCC3)CC[C@H]21 | 1.1 ± 0.0047 | – |
| COc1ccc(cc1)S(=O)(=O)N1C[C@@]2(C1)CN([C@H](CO)c1c2c2ccc(OC)cc2n1C)C(=O)CN(C)C | 0.841 ± 0.028 | – |
| Cc1noc(C)c1NC(=O)Nc1ccc2c(c1)C(=O)N([C@@H](C)CO)C[C@H](C)[C@H](CN(C)S(=O)(=O)c1cccs1)OCCCC[C@@H](C)O2 | 1.09 ± 0.045 | – |
| Cc1noc(C)c1S(=O)(=O)Nc1ccc2c(c1)CC(=O)N([C@@H](C)CO)C[C@H](C)[C@H](CN(C)Cc1ccc(Oc3ccccc3)cc1)O2 | 0.923 ± 0.045 | – |
| C[C@@H]1CN([C@@H](C)CO)C(=O)c2c(c3ccccc3n2C)-c2ccccc2CO[C@@H]1CN(C)Cc1cccc(C(F)(F)F)c1 | 0.839 ± 0.039 | – |
| O=C(C[C@H]1CC[C@@H](NC(=O)C2CC2)[C@H](CO)O1)Nc1ccccc1 | 0.839 ± 0.19 | – |
| O=C(C[C@@H]1CC[C@@H]2[C@H](COC[C@H](O)CN2C(=O)c2cc(Cl)cc(Cl)c2)O1)N1CCc2ccccc2C1 | 1.032 ± 0.0059 | – |
| COc1ccc2c3c([nH]c2c1)[C@@H](CO)N(C[C@]31CCN(CC1)C(=O)Cc1cccnc1)S(=O)(=O)c1ccc(C)cc1 | 0.827 ± 0.019 | – |
| CCC(=O)N1C[C@]2(CCN(CC2)C(=O)Nc2ccccc2F)c2c([nH]c3cc(OC)ccc23)[C@@H]1CO | 0.642 ± 0.081 | – |

| Structure (SMILES) | viability index [1] | viability index (library set: Broad Institute Blood Stage) |
| --- | --- | --- |
| O=C(NCC[C@H]1CC[C@@H](NC(=O)c2ccncc2)[C@H](CO)O1)Nc1ccc(Cl)cc1 | 1.17 ± 0.023 | – |
| C[C@@H]1CN([C@@H](C)CO)C(=O)c2ccccc2-c2ccccc2CO[C@@H]1CN(C)Cc1cccc2c1OCCCO2 | 1 ± 0.11 | – |
| O=C(Cc1cccnc1)N1CC(=O)N2[C@H](CO)[C@@H](c3ccc(C#CC4CCCCC4)cc3)[C@@H]2C1 | 1.07 ± 0.032 | – |
| Cc1nn(C)cc1NC(=O)C[C@@H]1CC[C@@H]2[C@H](COc3ccc(NC(=O)c4cccc(F)c4)cc3C(=O)N2C)O1 | 1.15 ± 0.11 | – |
| CCS(=O)(=O)N1C[C@@]2(C1)CN(CC1CCOCC1)[C@H](CO)c1c2c2ccc(OC)cc2n1C | 0.985 ± 0.037 | – |
| CC(C)C#Cc1ccc([C@H]2[C@@H](CO)N3C(=O)CN(C(=O)Cc4ccccc4)C[C@H]23)cc1 | 0.848 ± 0.025 | – |
| O=C(Nc1ccccc1F)N1CCCCN2[C@H](CO)[C@@H](c3ccc(/C=C/c4ccccc4)cc3)[C@H]2C1 | 0.859 ± 0.037 | – |
| Cc1noc(C)c1S(=O)(=O)Nc1ccc2c(c1)C(=O)N([C@@H](C)CO)C[C@@H](C)[C@@H](CN(C)C(=O)Nc1cccc3ccccc13)OCCCC[C@@H](C)O2 | 0.893 ± 0.066 | – |
| COc1ccccc1-c1ccc([C@@H]2[C@@H](C#N)N(C(=O)c3cccnc3)[C@@H]2CO)cc1 | 1.06 ± 0.063 | – |
| O=C(C[C@H]1CC[C@H]2[C@@H](COC[C@@H](O)CN2Cc2ccc(C(F)(F)F)cc2)O1)N1CCc2ccccc2C1 | 0.968 ± 0.024 | – |
| Cc1cccc(-c2ccc([C@@H]3[C@@H]4CN(C(=O)CN(C)C)C[C@H]3N4)cc2)c1 | 0.477 ± 0.045 | – |
| Cc1ccccc1S(=O)(=O)N1C[C@@H]2N[C@H](C1)[C@@H]2c1ccc(-c2cccc(C#N)c2)cc1 | 0.903 ± 0.018 | – |
| O=C(Cc1cccnc1)N1CC(=O)N2[C@H](CO)[C@@H](c3ccc(C#CC4CCCCC4)cc3)[C@H]2C1 | 1.04 ± 0.06 | – |
| Cc1cccc(-c2ccc([C@@H]3[C@@H](CO)N4CCCCN(S(=O)(=O)c5ccccc5F)C[C@H]34)cc2)c1 | 0.537 ± 0.053 | – |
| Fc1cccc(-c2ccc([C@H]3[C@H]4CNC[C@@H]3N4CC3CCOCC3)cc2)c1 | 1.02 ± 0.0019 | – |
| C[C@@H]1CN([C@@H](C)CO)C(=O)c2ccccc2-c2ccccc2CO[C@@H]1CN(C)Cc1ccc(Oc2ccccc2)cc1 | 0.871 ± 0.0091 | – |
| CCCC#Cc1cnc2c(c1)C(=O)N([C@H](C)CO)C[C@@H](C)[C@H](CN(C)C(=O)Nc1cc(F)ccc1F)O2 | 0.822 ± 0.058 | – |
| C[C@H]1CN([C@@H](C)CO)S(=O)(=O)c2ccc(-c3ccncc3)cc2O[C@H]1CN(C)S(C)(=O)=O | 1.023 ± 0.0035 | – |
| C[C@@H]1CN([C@@H](C)CO)C(=O)c2cc(/C=C/c3ccccc3)cnc2O[C@@H]1CN(C)S(=O)(=O)c1ccccc1F | 1.02 ± 0.059 | – |
| CC(C)CC#Cc1ccc([C@@H]2[C@@H](CO)N3CCCCN(C(=O)Nc4ccccc4)C[C@H]23)cc1 | 0.844 ± 0.032 | – |
| Cc1ccc(S(=O)(=O)N2CC[C@@H]3[C@H](CO)Nc4ccc(-c5cccc(C(=O)N(C)C)c5)cc4[C@@H]32)cc1 | 0.77 ± 0.034 | – |
| CN(C)C(=O)c1cccc(-c2ccc3c(c2)[C@H]2[C@H](CCN2Cc2nccs2)[C@H](CO)N3)c1 | 0.818 ± 0.014 | – |
| COc1ccc(CN(C)C[C@@H]2OCc3cnnn3CCCC(=O)N([C@H](C)CO)C[C@@H]2C)cc1 | 0.963 ± 0.038 | – |
| CC(C)(C)[S@@](=O)N1Cc2cc(C(=O)NCCc3ccncc3)nc(-c3cccc(-c4ccccc4)c3)c2[C@H]1CCO | – | 0.763 ± 0.047 |
